Inconclusive results are not listed. A call without a number means that no potency is given here. Calls of active or inactive are those of the source. The call rests on the fitted dose curve; in most records, active means well fitted inhibition curve with a large enough effect; inconclusive means small, poorly fitted or top-dose-only effect; inactive means no such curve, though single readings can be large or run the other way.
Potency means the concentration at half of the fitted maximal effect.

A short description of this assay: Counterscreen qHTS for small molecule stabilizers of the endoplasmic reticulum resident proteome: GLuc-NoTag assay (AID 1508627). The conditions noted are these: Gaussia luciferase NoTag secretion counterscreen, luminescence, thapsigargin 100 nM for final 4 h; series mostly up to 76.4 µM. The source says:
Assay Provider: Brandon K. Harvey Ph.D.
National Institute on Drug Abuse, National Institutes of Health, Baltimore, MD
Endoplasmic reticulum (ER) dysregulation is associated with human pathologies including neurodegenerative, cardiovascular, muscular, and diabetic conditions. Maintenance of ER calcium is critical for functions of the ER and its depletion can lead to loss of ER resident proteins, in a process termed exodosis. Therapeutic compounds capable of attenuating the redistribution of ER proteins under pathological conditions may slow or stop disease progression. To identify such compounds, we performed a quantitative high-throughput screen (qHTS) using the SERCaMP assay, which monitors secretion of ER resident proteins triggered by calcium depletion.
SERCaMP was initially developed as a reporter of ER calcium homeostasis using a Gaussia luciferase with a modified signal peptide and carboxy-terminus (GLuc-SERCaMP), modifications that confer secretion of the reporter in response to ER calcium depletion (Henderson et al., 2014). The assay was used to screen 9,501 compounds, including a collection of drugs approved by the FDA (US), EMA (EU), NHI (Japan), and HC (Canada) regulatory agencies (Huang et al., 2011). Since the SERCaMP reporter reflects the exodosis phenomenon (Trychta et al., 2018a), compounds identified in the screen have the potential to prevent exodosis by different mechanisms such as stabilizing ER calcium or augmenting ERS retrieval.
1. Henderson, M.J., Wires, E.S., Trychta, K.A., Richie, C.T., and Harvey, B.K. (2014). SERCaMP: a carboxy-terminal protein modification that enables monitoring of ER calcium homeostasis. Mol Biol Cell 25, 2828-2839.
2. Huang, R., Southall, N., Wang, Y., Yasgar, A., Shinn, P., Jadhav, A., Nguyen, D.T., and Austin, C.P. (2011). The NCGC pharmaceutical collection: a comprehensive resource of clinically approved drugs enabling repurposing and chemical genomics. Sci Transl Med 3, 80ps16.
3. Trychta, K.A., Back, S., Henderson, M.J., and Harvey, B.K. (2018a). KDEL Receptors Are Differentially Regulated to Maintain the ER Proteome under Calcium Deficiency. Cell Rep 25, 1829-1840 e1826.
SEQUENCE No. (1, 2, 3, etc.); […] (e.g., Cells, Incubation, Reagent, etc.); VALUE and DESCRIPTION.
1; Reagent; 5 uL; 1000 SH-SY5Y cells per wells
3; Compound; 23 nL; Control inhibitor / compound library
5; Reagent; 100 nM; Thapsigargin
7; Reagent; 1 uL; 0.5x coelenterazine
8; Detection; Luminescence; ViewLux imaging system
NOTES (numbers refer to sequence above)
1; SH-SY5Y human neuroblastoma cells stably expressing the constitutively secreted GLuc (SH-SY5Y-GLuc-NoTag) cells were seeded in 1,536 well white tissue culture treated plates (Corning, Cat# 7464) in DMEM-high glucose-sodium pyruvate (ThermoFisher Scientific, Cat #10569) supplemented with 10% bovine growth serum (Hyclone), 10 U/ml penicillin (Gibco), 10 ug/ml streptomycin (Gibco), and 20 mM HEPES.
2; Assay plates were incubated for 5 hour at 37C in a humidified incubator containing 5% CO2.
4; Cells were then incubated for 19 hours at 37C, 5% CO2.
5; Thapsigargin was added at 100 nM to deplete ER calcium stores.
6; Cells were incubated for 4 hour (37 °C, 5% CO2)
7; Gaussia luciferase in the medium was measured by adding 1 ul of 0.5x coelenterazine (final concentration 0.07x) prepared in Gaussia Luciferase Glow Assay Buffer (Pierce), without addition of the Cell Lysis Buffer Reagent.
8; Luminescence was measured using a ViewLux CCD imaging system (Perkin Elmer) equipped with clear filters. […] The same controls were also used for the calculation of the Z' factor, a measure of assay quality control, as previously described (Zhang et al., 1999). For the initial validation of activity in the SERCaMP assays, hits from the primary screen were assayed again at 11-concentrations (1.3 nM - 76.6 uM). SH-SY5Y-GLuc-SERCaMP cells were assayed for ER Ca2+ depletion as outlined above.
1. Zhang, J.H., Chung, T.D., and Oldenburg, K.R. (1999). […]
On the technique in general: A counterscreen serves to expose hits that act by an unwanted route or on another target.
As for `Cc1nc2cnc(N3CCN(C)CC3)nc2n(Cc2cccs2)c1=O`, the Potency result was “inactive”. Take `CN(C)c1ccc(-c2nccc(NCCN3CCOCC3)n2)cc1`: the Potency entry is “inactive”. For `CN1CCN(c2nc(-c3cccc(C#N)c3)nc3ccccc23)CC1`, the Potency entry was “inactive”. Then `FC(F)(F)c1ccccc1-c1nc(NC2CCNCC2)c2ccccc2n1`, with “inactive”; and `CN1CCN(c2ncncc2-c2ccccc2C(F)(F)F)CC1`, with “inactive”; and `CN(C)c1nccc(N(Cc2ccccc2)Cc2ccccc2)c1C#N`, with “inactive”.

Consider `O=c1c(-c2ccccc2)nc2cnc(N3CCNCC3)nc2n1C1CC1`, for which the Potency entry is “inactive”.

Regarding `CN1CCN(c2ncc3nc(-c4cccs4)c(=O)n(-c4ccccc4)c3n2)CC1`, the Potency entry was “inactive”. With `CN1CCN(c2nc(-c3ccccc3C(F)(F)F)nc3ccccc23)CC1`, the Potency entry was “inactive”. Then `CCC(C)C(N)C(=O)NC(CC(N)=O)C(=O)NC(CC(C)C)C(=O)NC(CCCCN)C(=O)NC(C)C(=O)NC(CC(C)C)C(=O)NC(C)C(=O)NC(C)C(=O)NC(CC(C)C)C(=O)NC(C)C(=O)NC(CCCCN)C(=O)NC(CCCCN)C(=O)NC(C(=O)NC(CC(C)C)C(N)=O)C(C)CC` (stereo not given), with “inactive”; and `CC(C)(c1cc(Br)c(O)c(Br)c1)c1cc(Br)c(O)c(Br)c1`, with “inactive”.

Take `O=c1c(-c2cccs2)nc2cnc(N3CCNCC3)nc2n1-c1ccccc1`: the Potency result is “inactive”. Then `O=C(Nc1ncccn1)c1ccc([N+](=O)[O-])o1`, with “inactive”; and `COc1ccc(-n2c(=O)c(-c3cccc(C#N)c3)nc3cnc(N4CCNCC4)nc32)cc1`, with “inactive”; and `COc1cccc(CN2CCN(C(=O)c3ccc(-c4ccccc4)cc3)CC2)c1OC`, with “inactive”. Then `COc1cccc(-c2nc(N3CCN(C)CC3)c3ccccc3n2)c1`, with “inactive”; and `COCCn1c(=O)c(-c2ccc(Cl)cc2)nc2cnc(OC)nc21`, with “inactive”. The result for `Fc1ccc(Nc2ccnc(-c3ccccc3C(F)(F)F)n2)cc1` reads “inactive”. Turning to `COCCn1c(=O)c(-c2ccc(F)cc2)nc2cnc(OCc3ccccc3)nc21`, the Potency result is “inactive”. Then `O=c1c(CCc2ccccc2)nc2cnc(N3CCNCC3)nc2n1C1CC1`, with “inactive”. The result for `O=c1c(-c2cc(F)cc(F)c2)nc2cnc(N3CCNCC3)nc2n1-c1ccccc1` reads “inactive”.

In the case of `COc1cccc(-c2ccc3ncnc(N4CCN(C)CC4)c3c2)c1`, the Potency was 35.5 µM (active). Then `FC(F)(F)c1ccccc1-c1nccc(N2CCNCC2)n1`, with “inactive”. Then `Cc1noc(C)c1-c1nc(N2CCNCC2)c2ccccc2n1`, with “inactive”; and `Cc1nc2cnc(N3CCNCC3)nc2n(Cc2ccc(F)cc2)c1=O`, with “inactive”. `COc1ccc(-c2nc3cnc(N4CCNCC4)nc3n(-c3ccc(OC)cc3)c2=O)cc1`: the Potency entry was “inactive”. As to `COCCn1c(=O)c(-c2cn(C)c3ccccc23)nc2cnc(N3CCNCC3)nc21`, the Potency result is “inactive”.

For the compound `O=S(=O)(c1ccccc1)N1CCC[C@@]2(CCN(c3ccncc3)C2)C1`, the Potency entry is “inactive”. The result for `O=C(c1ccco1)N1CCC[C@@]2(CCN(c3ccncc3)C2)C1` reads “inactive”; that for `CN1CCN(c2ncnc3ccc(-c4ccccc4Cl)cc23)CC1`, “inactive”; that for `Cn1c(=O)c(CCc2ccccc2)nc2cnc(OCc3ccccc3)nc21`, “inactive”. Then `CN1CCN(c2nc(-c3ccc(N(C)C)cc3)nc3ccccc23)CC1`, with “inactive”; and `Cc1ccccc1-c1nc(N2CCN(C)CC2)c2ccccc2n1`, with “inactive”; and `COCCn1c(=O)c(-c2ccc(Cl)cc2)nc2cnc(OCc3ccccc3)nc21`, with “inactive”. The result for `CCNc1ncc2nc(CCc3ccccc3)c(=O)n(CCOC)c2n1` reads “inactive”. For the compound `O=c1c(-c2cccs2)nc2cnc(N3CCNCC3)nc2n1CCc1ccccc1`, the Potency result was “inactive”. The result for `COc1ccc(Oc2ncc3nc(CCc4ccccc4)c(=O)n(C[C@H]4CCCO4)c3n2)cc1` reads “inactive”; that for `Clc1ccccc1-c1nc(N2CCNCC2)c2ccccc2n1`, “inactive”. Take `COc1cccc(Cn2c(=O)c(C)nc3cnc(N4CCN(C)CC4)nc32)c1`: the Potency entry was “inactive”. In the case of `CN(C)c1ncc2nc(CCc3ccccc3)c(=O)n(C[C@H]3CCCO3)c2n1`, the Potency entry is “inactive”.

The values are drawn from PubChem BioAssay (NCATS).
